L major viab – reduces viability of Leishmania major promastigotes; resazurin fluorescence viability; inhibition, % at 10 µM; 9% of 200,000 active; in the data active means inhibition above about 50%;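 further: promastigotes grown with compound for 44 hours at 28 °C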
KCC2 mod – modulates chloride dependent transport by human KCC2. Q9H2X9. KCC2 cells, thallium flux FluoZin-2 fluorescence. B-score of Tl+ flux slope (higher = more flux/activation; lower = inhibition) at 10 µM. 2.2% of 190,000 active. AID 1456;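 active means thallium flux slope and its plate-corrected score both differing from the plate sample mean at a set confidence after two filtering rounds, in either direction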;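 further: slope of fluorescence scaled to starting intensity during 10 to 20 s after thallium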
m-calpain inh – inhibitors of pig calpain II; purified calpain II, fluorogenic peptide substrate, 30 min; inhibition, % at 16 µM; 0.37% of 220,000 active; AID 1236;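 active means inhibition above about 50%, limit read from the data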
WT yeast gro inh – growth inhibition of WT yeast, mitochondrial fusion screen; mitochondrial fusion phenotypic screen, WT strain; inhibition, % at 10 µM; 2.1% of 190,000 active; AID 1362; in the data active means inhibition above about 58%; tested in S. cerevisiae
ROMK primary – modulators of human ROMK potassium channel | P48048 | Tet-inducible ROMK, thallium flux fluorescence; actives lie on both sides | B-score at 10 µM | 2% of 130,000 active | AID 1918;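 active means signal ratio slope over the read window, or its plate-corrected B-score, at least 3 SD from the plate mean, either direction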;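 further: B-score of the F/F0 ratio slope over 7 to 12 s after thallium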
Each line names hits and unclear results; the compound was inactive in the other large screens. An excerpt weighted towards active compounds, which were near 12% of everything screened.

O=C(COc1ccc(Br)cc1)N1CCc2ccccc21	none (no result: L major viab, WT yeast gro inh, ROMK primary)
Cc1cccc(OC(=O)CCN2C(=O)C3C4C=CC(C5CC45)C3C2=O)c1C (stereo not drawn)	none
CCOC(=O)C1(CC2CC2)CCN(Cc2cnc(-c3ccc(OC)cc3)nc2)CC1	none
Cc1[nH]n(-c2ccccc2)c(=O)c1C=Nc1ccc2[nH]c(=O)[nH]c2c1	none (no result: ROMK primary)
Cc1ccc2c(c1)c1c3n2CCCN(Cc2ccccc2)C3CCC1 (stereo not drawn)	WT yeast gro inh 80.6 (no result: KCC2 mod)
COCC(C)N=C1NN=C(c2cc(C)n(Cc3ccccc3Cl)c2C)CS1 (stereo not drawn)	L major viab 63.8
COc1ccc(S(=O)(=O)Nc2cc3c4c(oc3c3ccccc23)CCCC4=O)cc1	none
CCN(CC)CCc1c(C)[nH]c(C(=O)OCc2ccccc2)c1C	L major viab 100.1, m-calpain inh 58.0 (no result: KCC2 mod)
CNC(=S)N(CCc1c(C)[nH]c2ccc(OC)cc12)Cc1cccnc1	none
COc1cc(OC)c(N(C)S(=O)(=O)c2cccc(C(=O)NC3=NCCS3)c2)cc1Cl	none (no result: L major viab, WT yeast gro inh, ROMK primary)
N#Cc1ccc(-c2ccc(OCC(=O)NCCc3ccccc3)cc2)cc1	none (no result: ROMK primary)
Cn1nc(C(F)(F)F)c(C#N)c1N1CCN(c2ccc(F)cc2)CC1	none
COc1ccc(COc2cc(-c3cccc(OC)c3)nc3ccc(NC(=O)C(C)C)cc23)cc1	L major viab 100.1
COc1ccc(Cl)cc1NC(=O)c1ccco1	L major viab 64.4 (no result: KCC2 mod, ROMK primary)
O=[N+]([O-])c1cc(Cl)c2cccnc2c1O	none
Clc1ncc(CSc2ccccc2)s1	none
CCCC(=O)N1CCN(c2ccc(NC(=O)c3ccc([N+](=O)[O-])o3)cc2Cl)CC1	L major viab 100.7, WT yeast gro inh 85.6 (no result: KCC2 mod, ROMK primary)
CC(=O)N1c2ccc([N+](=O)[O-])cc2NC(=O)CC1C (stereo not drawn)	none
O=C(COC(=O)c1n[nH]c2ccccc12)NC(=O)NC12CC3CC(CC(C3)C1)C2	none
O=C(/C=C/NNC(=O)c1ccccc1)c1ccc([N+](=O)[O-])cc1	L major viab 79
CC(C)(C)N1OC2CC1c1nc3ccccc3n1C2 (stereo not drawn)	none (no result: L major viab, WT yeast gro inh, ROMK primary)
Cc1ccccc1NC(=S)NC(=O)c1cncc(Br)c1	KCC2 mod 29
COc1cc(OC)c(-c2noc(C(=O)OC(C)(C)C)c2C(=O)OC(C)(C)C)c(OC)c1	none
Cc1ccc2sc(N(CCCN(C)C)C(=O)c3ccc(S(=O)(=O)N(C)C)cc3)nc2c1C	L major viab 74
Fc1cccc(NC(=S)NNc2c3ccccc3nc3ccccc23)c1	WT yeast gro inh 76
CCOC(=O)C1CCN(C(c2cc3ccc(C)c(C)c3[nH]c2=O)c2nnnn2C2CCCCC2)CC1 (stereo not drawn)	L major viab 86, ROMK primary -2.5
c1ccc(CNc2ncnc3ccccc23)cc1	none
CN(Cc1ccccc1)C(=O)C1CCN(Cc2ccc(F)cc2)CC1	L major viab 89.4
CC(C)Nc1nc(NC(C)C)nc(N(C#N)CCOc2ccc(Cl)cc2Cl)n1	L major viab 81 (no result: KCC2 mod)
CCCCOc1c(Br)cc(/C=N/O)cc1OCC	WT yeast gro inh 69
Cc1ccc(OCCCCn2c(CO)nc3ccccc32)cc1	L major viab 56 (no result: ROMK primary)
CC(=O)c1cccc(NC(=O)c2cc(-c3ccc(C)cc3)on2)c1	L major viab 62
O=C(Nc1ccc(Br)c2ccccc12)c1ccc2ccccc2c1O	none (no result: L major viab, WT yeast gro inh, ROMK primary)
Cc1ccc(CS(=O)(=O)CCC(=O)O)cc1	none
COc1ccc(C(=O)COC(=O)C2CCCN2C(=O)C23CC4CC(CC(C4)C2)C3)cc1 (stereo not drawn)	L major viab 55 (no result: ROMK primary)
O=C(CSc1ccc(Cl)cc1)NC1CCCC1	none (no result: WT yeast gro inh, ROMK primary)
Cc1ccc(-n2c(C)cc(C(=O)CN3CCOCC3)c2C)cc1C	L major viab 57
O=C(CN1CCN(CCN2C(=O)c3cccc4cccc(c34)C2=O)CC1)c1ccc(Cl)cc1	L major viab 86.7
Cc1cc2nc(-c3ccc(SCc4ccc(C#N)cc4)nc3)[nH]c2cc1C	L major viab 62
COc1ccc(C2C(Oc3ccccc3)C(=O)N2c2cc(C)ccc2C)cc1OC (stereo not drawn)	none (no result: WT yeast gro inh, ROMK primary)
CCN1C(=C2C(=O)c3ccccc3C2=O)C=Cc2ccccc21	none
O=C(CC12CC3CC(CC(C3)C1)C2)N/N=C/c1ccncc1	L major viab 68 (no result: ROMK primary)
COc1ccc(Cl)cc1C(=O)C1CCCN(Cc2cnc(N3CCOCC3)s2)C1 (stereo not drawn)	none
CCOC(=O)CSc1ccc(C(=O)N2CCN(C)CC2)cc1[N+](=O)[O-]	none
COc1ccc(-c2nn(-c3ccccc3)cc2C(=O)N2c3ccc(C)cc3C3CN(C)CCC32)cc1 (stereo not drawn)	L major viab 59
CCOc1ccc(NCc2nc3ccccc3n2CCOc2ccccc2)cc1	L major viab 72
Cc1ccc(C)c(C(=O)COC(=O)c2cc([N+](=O)[O-])ccc2NCCO)c1	WT yeast gro inh 60.1 (no result: ROMK primary)
CN(Cc1ccccc1)C(=O)C1CCCN(Cc2ccc(Cl)cc2)C1 (stereo not drawn)	L major viab 88.8 (no result: ROMK primary)
CCOC(=O)/C(C#N)=C\c1cccnc1	none
CCOC(=O)C1CCN(C(=O)C(C)N(c2ccc(Oc3ccccc3)cc2)S(C)(=O)=O)CC1 (stereo not drawn)	none
Cc1cc(Oc2ncccc2[N+](=O)[O-])c2cc(Cl)ccc2n1	none (no result: L major viab, WT yeast gro inh, ROMK primary)
COc1ccc(CNCCc2ccc(Cl)cc2)cc1OCc1ccccc1	L major viab 96, WT yeast gro inh 82
Cc1ccc(C)c(NC(=O)CCN2CCc3ccccc3C2)c1	none
CC(C)(C)C(=O)Nc1ccc(C(=O)N/N=C/c2ccccc2OC(=O)c2ccccc2)cc1	none (no result: ROMK primary)
Cc1cc(-c2ccccc2)n(-c2cc(N/N=C/c3ccccc3O)ncn2)n1	L major viab 99.6
CCCOC(=O)/C(=C\c1ccc([N+](=O)[O-])o1)NC(=O)c1ccccc1	L major viab 96
O=C(c1ccc(OC2CCN(C(=O)C3CC3)CC2)cc1)N(CCO)Cc1ccccc1	none (no result: L major viab, WT yeast gro inh, ROMK primary)
COc1ccc(F)cc1C(=O)C1CCCN(Cc2cnc(N3CCCC3)s2)C1 (stereo not drawn)	none (no result: KCC2 mod)
Cc1cc(N2CCN(C)CC2)nc2ccc(NC(=S)NCCCN3CCc4ccccc4C3)cc12	L major viab 100.4
CCCN(CC1CC1)S(=O)(=O)c1ccc(S(N)(=O)=O)cc1	none (no result: ROMK primary)
Cc1ccc2sc(NNC(=O)c3cc(=O)c4ccccc4o3)nc2c1C	KCC2 mod -3.28 (no result: ROMK primary)
COc1ccc2[nH]c(=O)c(CN(CC3CCCO3)C(=S)Nc3ccccc3)cc2c1 (stereo not drawn)	none
CN1CCN(CCC(=O)N/N=C/c2cc([N+](=O)[O-])ccc2O)CC1	L major viab 99.9
C=CCN(CC=C)CC(O)Cn1c2ccccc2c2ccccc21 (stereo not drawn)	none (no result: ROMK primary)
CCCC(=O)N(CCN(C(=O)CCC)c1ccccc1)c1ccccc1	none
Cc1cc(C)c2[nH]c(=O)c(CN(Cc3ccco3)C(=S)NCC3CCCO3)cc2c1 (stereo not drawn)	L major viab 88
COc1ccc([N+](=O)[O-])cc1NC(=O)C(C)OC(=O)c1cccnc1 (stereo not drawn)	none
Cc1ccc(NC(=O)C(=O)N2CCCC2)cc1Cl	none (no result: ROMK primary)
